Growth data for 20 compounds are collected here from PubChem BioAssay (NCI).

The panel holds about 83,000 compounds, 20% with a hit somewhere; the sample as a whole holds those more often.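 Step 1: grow cells in 96-well plates. Step 2: add test compound at a single concentration. Step 3: incubate 48 h. Step 4: record percent growth.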 Values without a mark were called inactive. Activity calls are given as the source filed them. The calls were made as follows: active = growth percent below 10; inactive = the rest.

Test systems include NCI-H23 lung; NCI-H226 lung; NCI-H322M lung; HOP-62 NSCLC; NCI-H460 lung; A549/ATCC NSCLC; 786-0 renal; COLO 205 colon; DU-145 prostate.
Assay in all cases: NCI-60 one-dose screen, 48 h (100 = growth as untreated, 0 = no growth, -100 = all killed)
Common to all, as to details: 10 µM

In the case of `COc1cc(-c2cc(/C=C3\C(=O)Nc4ccc(Cl)cc43)[nH]n2)cc(OC)c1OC`, the growth with NCI-H23 lung is 38.3%; with NCI-H226 lung it was 58.2%; in the experiment with NCI-H322M lung, 51.5%; with HOP-62 NSCLC, 44.6%; in the experiment on NCI-H460 lung, 38%; in the experiment with A549/ATCC NSCLC, 40.4%. Moreover, the growth with 786-0 renal was 61.6%; in the experiment on COLO 205 colon it was 11.4%.

Take `O=C(O)CCCCSc1ncnc2nc[nH]c12`: the growth is 103% in the experiment with NCI-H23 lung; 98.6% in the experiment with NCI-H226 lung; 90.2% with NCI-H322M lung; 96.7% in the experiment on HOP-62 NSCLC; 109% with NCI-H460 lung; 101% with A549/ATCC NSCLC. Also, the growth is 97.2% with 786-0 renal, 103% in the experiment with COLO 205 colon and 101% with DU-145 prostate.

As to `O=C1CC[C@@H]2CCCC[C@@H]2C1`, the growth with NCI-H23 lung is 99.9%; in the experiment on NCI-H226 lung, 105%; with NCI-H322M lung it was 110%; in the experiment on HOP-62 NSCLC it was 96.7%; with NCI-H460 lung, 112%; in the experiment with A549/ATCC NSCLC, 107%. For the same compound, the values for the growth in the experiment on 786-0 renal, in the experiment with COLO 205 colon and with DU-145 prostate were 103%, 108% and 123%, respectively.

For the compound `COc1ccc(Nc2cc(C)nc(NCCCNc3ccnc4cc(Cl)ccc34)n2)cc1`, the growth with NCI-H23 lung is 63.2%; in the experiment with NCI-H226 lung, 110%; in the experiment on NCI-H322M lung, -3.79% (active); in the experiment on HOP-62 NSCLC, 18.7%; with NCI-H460 lung, -4.78% (active); in the experiment on A549/ATCC NSCLC, -44.7% (active). The figures for the growth with 786-0 renal, in the experiment on COLO 205 colon and with DU-145 prostate were -97.7% (active), -96.3% (active) and 28%, respectively.

For `CCN1CCC(CCOC)(CN2c3ccccc3Sc3ccc(Cl)cc32)C1` (centres undefined), the growth with NCI-H23 lung is 63.5%; with NCI-H226 lung it was 73.9%; in the experiment with NCI-H322M lung, 65.7%; with HOP-62 NSCLC, 58.3%; in the experiment with NCI-H460 lung, 24.1%; in the experiment with A549/ATCC NSCLC, 61.1%. Further, the figures for the growth in the experiment with 786-0 renal, in the experiment on COLO 205 colon and in the experiment with DU-145 prostate were 48.7%, 40% and 69.5%, respectively.

Take `CC1=C(N2CCOCC2)C(N2CCOCC2)=C(C)C(=O)C1=O`: the growth is 103% in the experiment with NCI-H23 lung; 98.2% in the experiment on NCI-H226 lung; 114% in the experiment on NCI-H322M lung; 93.6% with HOP-62 NSCLC; 104% in the experiment with NCI-H460 lung; 102% with A549/ATCC NSCLC. Further, the values for the growth in the experiment with 786-0 renal, in the experiment on COLO 205 colon and in the experiment with DU-145 prostate were 102%, 103% and 108%, respectively.

`Cc1cc(N(CCCNc2ccnc3cc(Cl)ccc23)Cc2cccs2)nc(Cl)n1`: the growth is 25.3% in the experiment with NCI-H23 lung; 52.5% with NCI-H226 lung; 72.9% in the experiment with NCI-H322M lung; 41.1% in the experiment on HOP-62 NSCLC; 35.3% with NCI-H460 lung; 51.9% in the experiment on A549/ATCC NSCLC. Besides, the growth in the experiment with 786-0 renal is 48.2%; in the experiment on COLO 205 colon, -37.9% (active); in the experiment on DU-145 prostate, 50.2%.

With `COc1ccc2c(c1)N(CCO)C1=C(C(=O)OC1)C2c1cc(OC)c(OC)c(OC)c1` (centres undefined), the growth is 17.4% with NCI-H23 lung; 2.05% (active) in the experiment with NCI-H226 lung; 17% in the experiment with NCI-H322M lung; 25.6% with HOP-62 NSCLC; 0.781% (active) in the experiment on NCI-H460 lung; 13.1% with A549/ATCC NSCLC. Further, the growth is 25.3% in the experiment with 786-0 renal, -65.4% (active) with COLO 205 colon and -30.8% (active) with DU-145 prostate.

With `COc1cc(Nc2ccnc(NCCNc3ccnc4cc(Cl)ccc34)n2)cc(OC)c1`, the growth was 38.2% in the experiment on NCI-H23 lung; 55.5% with NCI-H226 lung; 46.5% in the experiment with NCI-H322M lung; 79.2% in the experiment on HOP-62 NSCLC; 27.8% in the experiment with NCI-H460 lung; 42.9% in the experiment on A549/ATCC NSCLC. Further, the growth in the experiment with 786-0 renal was 35.4%; in the experiment on COLO 205 colon, 2.21% (active); in the experiment with DU-145 prostate it was 63.9%.

Regarding `O=C(CC(c1ccccc1)N1CCOCC1)c1ccccc1` (centres undefined), the growth with NCI-H23 lung was 83.3%; with NCI-H226 lung, 90.8%; in the experiment on NCI-H322M lung, 96.9%; with HOP-62 NSCLC, 88.2%; with NCI-H460 lung, 106%; with A549/ATCC NSCLC, 97.4%. Moreover, the growth in the experiment with 786-0 renal was 80.9%; with COLO 205 colon, 116%; in the experiment with DU-145 prostate, 80.3%.

For `CC(=O)OCc1cc(-c2nc3ccccc3[nH]c2=O)nn1-c1ccc(Cl)cc1`, the growth with NCI-H23 lung is 91.5%; with NCI-H226 lung, 93%; in the experiment with NCI-H322M lung, 107%; with HOP-62 NSCLC it was 94.9%; in the experiment with NCI-H460 lung, 104%; in the experiment with A549/ATCC NSCLC, 52%. Further, the growth in the experiment with 786-0 renal is 96.4%; in the experiment with COLO 205 colon, 126%; in the experiment with DU-145 prostate, 110%.

As to `COc1ccc([N+](=O)[O-])c(C(=O)O)c1`, the growth is 105% in the experiment with NCI-H23 lung; 95% with NCI-H226 lung; 93.4% with NCI-H322M lung; 100% in the experiment on HOP-62 NSCLC; 106% in the experiment with NCI-H460 lung; 103% in the experiment with A549/ATCC NSCLC. Moreover, the growth was 101% in the experiment on 786-0 renal, 102% in the experiment on COLO 205 colon and 112% in the experiment with DU-145 prostate.

As to `COC(=O)C(=C\c1ccc2c(c1)OCO2)/C(=C/c1ccc2c(c1)OCO2)C(=O)OC`, the growth with NCI-H23 lung is 92.4%; with NCI-H226 lung it was 97.8%; with NCI-H322M lung, 96.9%; with HOP-62 NSCLC, 102%; in the experiment with NCI-H460 lung, 112%; in the experiment with A549/ATCC NSCLC it was 101%. Also, the results for the growth with 786-0 renal, with COLO 205 colon and in the experiment with DU-145 prostate were 98.1%, 102% and 103%, respectively.

As for `O=C(Nc1cccc(-n2cc(-c3ccncc3)c(-c3cc(O)cc(Cl)c3)n2)c1)c1ccc(N2CCOCC2)c(C(F)(F)F)c1`, the growth in the experiment with NCI-H23 lung was 15.4%; with NCI-H226 lung, 94.7%; in the experiment on NCI-H322M lung, 43.5%; in the experiment with HOP-62 NSCLC, -2.19% (active); in the experiment on NCI-H460 lung, -26% (active); in the experiment on A549/ATCC NSCLC it was 9.62% (active). Moreover, the results for the growth with 786-0 renal, with COLO 205 colon and in the experiment on DU-145 prostate were 36.6%, 80.5% and 38%, respectively.

In the case of `Nc1nccc(Nc2ccccc2)n1`, the growth is 101% in the experiment with NCI-H23 lung; 91.7% in the experiment on NCI-H226 lung; 115% with NCI-H322M lung; 102% in the experiment on HOP-62 NSCLC; 109% in the experiment with NCI-H460 lung; 99.1% in the experiment on A549/ATCC NSCLC. The growth with 786-0 renal was 96.4%; with COLO 205 colon, 114%; with DU-145 prostate it was 109%.

Take `Cc1cc(O)c(C(C)(C)C)cc1Sc1cc(C(C)(C)C)c(O)cc1C`: the growth in the experiment on NCI-H23 lung is 44.5%; with NCI-H226 lung it was 84.3%; in the experiment with NCI-H322M lung, 81.6%; in the experiment on HOP-62 NSCLC it was 62%; with NCI-H460 lung it was 42%; in the experiment with A549/ATCC NSCLC it was 35.2%. The growth with 786-0 renal is 79.9%; in the experiment with COLO 205 colon, 90.7%; with DU-145 prostate it was 50%.

Regarding `CCCCCCCCCCCCCCCCN(C(C)c1ccccc1)S(=O)(=O)c1ccc(OC)c(N)c1` (centres undefined), the growth in the experiment on NCI-H23 lung is 93.7%; in the experiment on NCI-H226 lung, 108%; in the experiment on NCI-H322M lung, 128%; with HOP-62 NSCLC it was 117%; in the experiment with NCI-H460 lung, 107%; in the experiment with A549/ATCC NSCLC, 107%. The results for the growth with 786-0 renal, in the experiment on COLO 205 colon and in the experiment with DU-145 prostate were 124%, 123% and 116%, respectively.

In the case of `Cc1cc(C)c(CCc2cc(C)c(C)cc2C)cc1C`, the growth with NCI-H23 lung was 98%; with NCI-H226 lung it was 92.3%; in the experiment with NCI-H322M lung it was 112%; with HOP-62 NSCLC, 117%; with NCI-H460 lung it was 110%; in the experiment with A549/ATCC NSCLC, 99.9%. In addition, the growth in the experiment with 786-0 renal is 108%; with COLO 205 colon, 118%; with DU-145 prostate, 107%.

As to `O=C(CCCCCCC(=O)Nc1cccnc1)NO`, the growth in the experiment on NCI-H23 lung is 57.9%; with NCI-H226 lung, 86.5%; in the experiment with NCI-H322M lung, 27.7%; with HOP-62 NSCLC, 39.5%; with NCI-H460 lung it was 39.9%; in the experiment on A549/ATCC NSCLC, 66.2%. The growth in the experiment with 786-0 renal was 70.4%; in the experiment on COLO 205 colon, 113%; with DU-145 prostate, 40.1%.

On to `C=C(Cl)[C@@](Cl)(CBr)CC[C@@H](Br)C(C)(C)Cl`, for which the growth was 83.2% in the experiment on NCI-H23 lung; 105% with NCI-H226 lung; -98.1% (active) in the experiment on NCI-H322M lung; -93.2% (active) in the experiment on HOP-62 NSCLC; -47.7% (active) in the experiment with NCI-H460 lung; -6.36% (active) in the experiment with A549/ATCC NSCLC. Moreover, the figures for the growth in the experiment on 786-0 renal, with COLO 205 colon and in the experiment with DU-145 prostate were -65.5% (active), -70.3% (active) and -94.3% (active), respectively.
